From PubChem BioAssay (NCI)
“And” between values parts separate entries of the source, which are not always exact repeats. Equal values may be shown once. Compounds without any hit were thinned out: in the full panel of roughly 83,000, 20% have a hit.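 48-hour exposure, single concentration, 96-well plates; percent growth endpoint where 0 means no net growth. Active: below 10.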 The source made the active and inactive calls.

What was measured:
Assay in all cases: NCI-60 one-dose screen, 48 h (100 = growth as untreated, 0 = no growth, -100 = all killed)
Conditions in all cases: 10 µM unless noted
DU-145 prostate = tested on: DU-145 prostate
K-562 leukemia = tested on: K-562 leukemia
MALME-3M melanoma = tested on: MALME-3M melanoma
MDA-MB-231 breast = tested on: MDA-MB-231 breast
RXF 393 renal = tested on: RXF 393 renal
SF-268 CNS = tested on: SF-268 CNS
SF-295 CNS = tested on: SF-295 CNS
SF-539 CNS = tested on: SF-539 CNS
UACC-257 melanoma = tested on: UACC-257 melanoma
M14 melanoma = tested on: M14 melanoma

Measured: growth

N#Cc1c(-c2ccc(F)cc2)cc(-c2c[nH]c3ccccc23)nc1-c1c[nH]c2ccccc12
inactive: DU-145 prostate 106% | K-562 leukemia 105% | MALME-3M melanoma 102% | MDA-MB-231 breast 102% | RXF 393 renal 112% | SF-268 CNS 101% | SF-295 CNS 103% | SF-539 CNS 100% | UACC-257 melanoma 107%

CCCCCCCCCC(=O)NC(C)(C)C(=O)N1CCC[C@H]1C(=O)N[C@@H](CC(C)C)C(=O)N[C@@](C)(CC)C(=O)N[C@@H](CCC(N)=O)C(=O)N[C@H](CCC(N)=O)C(=O)NC(C)(C)C(=O)NC(C)(C)C(=O)N[C@@H](CCC(N)=O)C(=O)N[C@H](CC(C)C)C(=O)N[C@H](CO)CC(C)C
active: DU-145 prostate -97.6% and -52.1% | MALME-3M melanoma -91.4% and -84.4% | MDA-MB-231 breast -92.8% and -95.8% | RXF 393 renal -92.3% and -46.4% | SF-268 CNS -68.6% and -46.2% | SF-295 CNS -92.1% and -84.6% | SF-539 CNS -97.7% and -99% | UACC-257 melanoma -95% and -74%
-81.3% (active) and 23% (inactive): K-562 leukemia

O=C(CCCCCCNC(=O)C(O)(O)C(F)(F)F)Nc1nc2ccccc2s1
active: DU-145 prostate 6.73% | RXF 393 renal -47.3% | SF-268 CNS 8.81% | SF-295 CNS -36.5% | UACC-257 melanoma 8.93%
inactive: K-562 leukemia 11.2% | MALME-3M melanoma 14.4% | MDA-MB-231 breast 23.5% | SF-539 CNS 10.5%

Cc1[nH]c(C(=O)Nc2ccc(C(N)=O)cc2N2CCOC(C)C2)c(Cl)c1Cl (centres undefined)
inactive: DU-145 prostate 104% | K-562 leukemia 92.2% | MALME-3M melanoma 99.1% | MDA-MB-231 breast 95.7% | RXF 393 renal 102% | SF-268 CNS 98.8% | SF-295 CNS 103% | SF-539 CNS 95.7% | UACC-257 melanoma 108%

COc1ccc(C(C)=C(c2ccc(OCCN(C)C)cc2)c2ccc(OCCN(C)C)cc2)cc1
inactive: DU-145 prostate 20%
active: K-562 leukemia -67.4% | MALME-3M melanoma -74.4% | MDA-MB-231 breast -52.2% | RXF 393 renal -79.1% | SF-268 CNS -12% | SF-295 CNS -70.2% | SF-539 CNS -79.4% | UACC-257 melanoma -70.4%

O=C(CN1CCN(c2cc(=O)[nH]c3ccc(F)cc23)CC1)N(c1ccccc1)c1ccccc1
inactive: DU-145 prostate 107% | K-562 leukemia 94.9% | MALME-3M melanoma 100% | MDA-MB-231 breast 98.1% | RXF 393 renal 103% | SF-268 CNS 99.8% | SF-295 CNS 107% | SF-539 CNS 101% | UACC-257 melanoma 106%

CN1CCN(Cc2ccc(NC(=O)c3cncc(C#Cc4cnc(N)nc4)c3)cc2C(F)(F)F)CC1
active: K-562 leukemia 5.93% | MALME-3M melanoma -31.1% | MDA-MB-231 breast -7.34%
inactive: DU-145 prostate 34.4% | RXF 393 renal 26.4% | SF-268 CNS 28.1% | SF-295 CNS 33.1% | SF-539 CNS 14.6% | UACC-257 melanoma 22.1%

Cc1ccc2c(n1)C(=O)C(Cl)=C(Nc1ccc(C(F)(F)F)cc1)C2=O
inactive: DU-145 prostate 105% | MDA-MB-231 breast 76.4% | SF-268 CNS 97.7% | SF-295 CNS 112% | SF-539 CNS 101% | UACC-257 melanoma 35.6%
active: K-562 leukemia 7.13% | MALME-3M melanoma -49.6% | RXF 393 renal -15.7%

CCCCCN1C(=O)/C(=c2\sc3n(c2=O)C2C(NN=3)N(CC)C(=O)N2CC)c2cccc(C)c21 (centres undefined)
inactive: DU-145 prostate 76.6% | K-562 leukemia 16.2% | MALME-3M melanoma 51.6% | MDA-MB-231 breast 62.4% | RXF 393 renal 15.1% | SF-268 CNS 56.9% | SF-295 CNS 45% | SF-539 CNS 23.8% | UACC-257 melanoma 79.8%

O=C(CCCCCC/C=C\c1csc(Br)n1)NO
inactive: DU-145 prostate 87.7% | K-562 leukemia 50.5% | MALME-3M melanoma 66.7% | MDA-MB-231 breast 98.4% | RXF 393 renal 97% | SF-268 CNS 108% | SF-295 CNS 95.4% | SF-539 CNS 78.9% | UACC-257 melanoma 82%

Cc1csc(/N=C(N)/N=C(\N)c2cccs2)n1
inactive: DU-145 prostate 110% | K-562 leukemia 95.7% | MALME-3M melanoma 102% | MDA-MB-231 breast 99.5% | RXF 393 renal 106% | SF-268 CNS 103% | SF-295 CNS 113% | SF-539 CNS 99.1% | UACC-257 melanoma 104%

O=C(Nc1ccc(Cl)c(C(F)(F)F)c1)Nc1ccc2oc(=O)ccc2c1
inactive: DU-145 prostate 40.5% | K-562 leukemia 19.1% | MALME-3M melanoma 42.6% | MDA-MB-231 breast 69.3% | RXF 393 renal 89.2% | SF-268 CNS 65% | SF-539 CNS 63.3% | UACC-257 melanoma 64.4% | M14 melanoma 49.6%
active: SF-295 CNS 5.31%

O=c1c2ccccc2cc2n1CCN=C2c1ccccc1
inactive: DU-145 prostate 102% | K-562 leukemia 103% | MALME-3M melanoma 102% | MDA-MB-231 breast 96.2% | RXF 393 renal 96.2% | SF-268 CNS 97.2% | SF-295 CNS 103% | SF-539 CNS 98.6% | UACC-257 melanoma 110% | M14 melanoma 103%

CC[C@H](CC[C@@H](C)[C@H]1CC[C@H]2[C@@H]3CC(=O)C4=CC(=O)/C(=C/c5ccc([N+](=O)[O-])cc5)C[C@]4(C)[C@H]3CC[C@]12C)C(C)C
inactive: DU-145 prostate 104% | K-562 leukemia 81.4% | MALME-3M melanoma 101% | MDA-MB-231 breast 98.2% | RXF 393 renal 120% | SF-268 CNS 108% | SF-295 CNS 97.1% | SF-539 CNS 97.3% | UACC-257 melanoma 110% | M14 melanoma 89.7%
